High-throughput results: PubChem BioAssay, Bradner/Qi Labs at DFCI
CBX7 AlphaScr: CBX7 inhibition, primary AlphaScreen | AlphaScreen His6-CBX7 / biotin-H3K27me3 peptide binding; active compounds read low | 66,000 compounds, 1.1% hits | normalised signal (fraction of DMSO) (concentration not given with the values) | O95931; in the data active = normalised signal below about 0.5
Target sequence (O95931 whole entry, looked up): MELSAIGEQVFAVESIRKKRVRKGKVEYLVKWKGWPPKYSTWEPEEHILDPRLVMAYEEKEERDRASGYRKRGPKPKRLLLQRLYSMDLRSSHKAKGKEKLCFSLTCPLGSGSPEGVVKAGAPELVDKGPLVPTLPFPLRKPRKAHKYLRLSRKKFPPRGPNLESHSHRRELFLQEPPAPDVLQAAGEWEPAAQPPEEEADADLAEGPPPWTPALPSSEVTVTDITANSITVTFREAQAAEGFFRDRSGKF
Large screens that a line does not name were inactive. This is one part of a sample in which hits are shown more often than they occur.

COc1ccccc1CNc1ccc2c(c1)ncn2C(C)(C)C	none
COCCn1c(=O)[nH]c2cc(C(=O)NCCCN3CCC(C)CC3)ccc2c1=O	none
Cc1ccc(-c2csc3ncn(CC(=O)N(C)Cc4ccccc4)c(=O)c23)cc1	none
CCCNC(=O)c1ccc2c(c1)ncn2-c1cc(C)ccc1OC	none
CN(C)C(=O)Nc1ccc(OCc2nc(C(C)(C)C)no2)c(Cl)c1	none
CCOc1ccc2nc(N3CCCC(C(=O)N4CCN(c5ccccc5)CC4)C3)sc2c1 (stereo unspecified)	none
CCc1cc(-c2[nH]ncc2Oc2ccccc2)c(O)cc1OC	none
CCOc1ccc(NC(=O)c2c(NCc3cccs3)sc3c2CCCCC3)cc1	CBX7 AlphaScr 0.44
CC(=O)Nc1ccc(Nc2nc(-c3ccccc3)c3cc(C)ccc3n2)cc1	none
CCC(=O)N1CCc2cc(S(=O)(=O)NCCN3CCCC3)ccc21	none
O=C1CC(N2CCN(c3ccccc3F)CC2)C(=O)N1c1cccc(Br)c1 (stereo unspecified)	none
Cc1ccc(/C=C/c2nc3ccccc3n2S(=O)(=O)c2cc(Cl)ccc2Cl)cc1	none
Cc1ccc(NC(=O)CSc2nccn2-c2ccc(F)cc2)cc1Cl	none
COc1ccc(OC)c(Nc2nc(-c3ccccn3)cs2)c1	CBX7 AlphaScr 0.384
CCOc1ccc(Nc2nc(-c3c(C)nc4ncccn34)cs2)cc1	none
Cc1cccc(Cn2c(=O)n(CCCC(=O)NCc3ccc4c(c3)OCO4)c(=O)c3sccc32)c1	none
CCN(CC)c1cc(C)c2cc(NC(=O)COc3cccc(C)c3)ccc2n1	none
O=C(CCCCN1CCC(c2ccccc2)C1)c1ccc(F)cc1 (stereo unspecified)	none
COc1ccc(OC)c(CNc2sc3c(c2C(=O)Nc2cc(OC)ccc2OC)CCCC3)c1	none
Cc1ccn2c(-c3csc(Nc4cccc(C(=O)O)c4)n3)c(C)nc2c1	none
O=C(O)c1cccc(Nc2nc(-c3ccccc3)cs2)c1	none
CCCOc1ccc(-c2nc(Oc3ccc(C(=O)OC)cc3)c3ccccc3n2)cc1	none
COc1ccc(-c2cn(-c3ccc(Cl)cc3)c(SCC(=O)Nc3ccc(F)cc3)n2)cc1OC	CBX7 AlphaScr 0.45
O=C1c2ccccc2C(Nc2ccccn2)N1Cc1ccccc1 (stereo unspecified)	none
O=[N+]([O-])c1ccc(-c2nc(-c3ccccc3)c(-c3ccc(F)cc3)[nH]2)cc1	none
Cc1ccc(NC(=O)CCc2nc3ccccc3[nH]2)cc1Cl	none
CCOc1ccc(Nc2nc(-c3ccc(Cl)c(Cl)c3)cs2)cc1	none
CN(C)c1ccc(-c2nc3cnccn3c2Nc2ccc(Cl)cc2)cc1	none
CCn1c(NC(=O)Nc2cc(C)ccc2C)cc2sccc21	none
COc1ccccc1-c1nnc(NC(=O)c2ccc(S(=O)(=O)N3CCCC3)cc2)o1	none
Cc1cc(N2CCC(C(=O)NC3CCCC(C)C3C)CC2)n2nc(C)c(-c3ccc(Cl)cc3)c2n1 (stereo unspecified)	none
O=C(O)CCC(=O)N1CCc2cc(S(=O)(=O)NCc3ccccc3Cl)ccc21	none
CCc1nnc(NC(=O)c2ccc(S(=O)(=O)N3CCc4ccccc4C3)cc2)o1	none
Cc1ccc(C)c(-c2[nH]c(-c3cccc(O)c3)nc2-c2ccccc2)c1	none
COc1ccccc1-c1c(C)nn2c(NC3CCN(Cc4ccccc4)CC3)cc(C)nc12	none
Cn1nc(-c2ccc(N3CCCCC3)c(NC(=O)c3ccccc3Cl)c2)c2ccccc2c1=O	none
O=C(c1nc(-c2ccncc2)no1)c1cccs1	none
COc1cccc(C2=NOC(C(=O)NC(C)c3ccccc3)C2)c1 (stereo unspecified)	none
COc1cccc(-c2nc(-c3ccccc3)c(-c3cccs3)[nH]2)c1OC	CBX7 AlphaScr 0.428
COc1ccc(-c2nc(S(=O)(=O)c3ccccc3)c(NCc3ccccc3)o2)cc1	none
COc1ccc(Cc2noc(-c3cc(-c4ccc(F)cc4)nc4ccccc34)n2)cc1	none
COc1ccc(OCc2nc(C#N)c(N3CCN(c4ccc(OC)cc4)CC3)o2)cc1	none
CCOC(=O)c1c(NC(=O)c2cccc(Cl)c2)sc(C(=O)NC2CCCCC2)c1C	none
CCOc1ccc(-n2ccnc2SCC(=O)Nc2cc(Cl)ccc2OC)cc1	none
COc1ccc(N2CCN(C(=O)C3c4ccccc4C(=O)N4CCc5ccccc5C34)CC2)cc1 (stereo unspecified)	none
CCc1cc(C(=O)Cc2ccc3ccccc3n2)c(O)cc1OC	CBX7 AlphaScr 0.345
O=C(Cn1nc(Cc2cccnc2)c2ccccc2c1=O)NC1CCCc2ccccc21 (stereo unspecified)	none
COc1ccc(OCc2nc3ccccc3n2CCc2ccccc2)cc1	none
COc1ccc(OC)c(NC(=O)CSc2nccn2-c2ccc(F)cc2)c1	CBX7 AlphaScr 0.48
COc1ccc(-c2noc(N(C)CC(=O)Nc3ccc(OC)cc3OC)n2)cc1	none
O=C(O)c1ccc(-c2nc(-c3ccc(C(=O)c4ccc(F)cc4)cc3)c(-c3ccc(F)cc3)[nH]2)cc1	none
Cc1ccc(CNC(=O)CCN2C(=O)COc3ccccc32)cc1	none
COc1ccc(NC(=O)CSc2nccn2-c2ccc(OC)cc2)cc1	none
CCOC(CNC(=O)c1ccc2c(c1)ncn2-c1cc(C)cc(C)c1)OCC	none
Cc1nn(Cc2ccccc2Cl)c(C)c1NC(=O)c1cc(-c2ccc(O)cc2)on1	none
CCCCc1ccc(-c2nc(Cc3ccccc3)no2)cc1	none
COc1cc(Nc2nc(SCC(=O)Nc3cc(C)[nH]n3)nc3ccccc23)cc(OC)c1	none
COc1ccc(-c2nc(-c3cccs3)c(-c3cccs3)[nH]2)cc1OC	CBX7 AlphaScr 0.446
CCCN1C(=O)Cn2cccc2C1C(=O)NC1CCCCC1C (stereo unspecified)	none
Cc1ccc(NC2c3ccccc3C(=O)N2Cc2ccccc2Cl)cc1 (stereo unspecified)	none
c1ccc(Oc2ccc(-c3[nH]c(-c4ccccc4)nc3-c3ccccc3)cc2)cc1	CBX7 AlphaScr 0.47
Cc1ccc2c(c1Br)C(O)(CC(=O)c1ccc3c(c1)OCO3)C(=O)N2 (stereo unspecified)	none
Fc1ccc(Nc2c3c(nc4ccc(Cl)cc24)CCC3)c(F)c1	none
NC(=O)c1oc2ccccc2c1NC(=O)c1ccc(S(=O)(=O)N2CCCC2)cc1	none
Cc1ccc(NC(=O)c2oc3ccc(S(=O)(=O)N4CC(C)CC(C)C4)cc3c2C)cc1C (stereo unspecified)	none
COc1cccc(-c2nnc(NC(=O)c3ccc(S(=O)(=O)N(C)Cc4ccccc4)cc3)o2)c1	CBX7 AlphaScr 0.1
CCC(=C(c1ccc(OC)cc1)c1ccc(OC)cc1)c1cn(CC(O)CN2CCOCC2)c2ccccc12 (stereo unspecified)	CBX7 AlphaScr 0.41
O=C(Nc1ccc(Cc2ccncc2)cc1)C12CC3CC(CC(C3)C1)C2	none
O=C(NCc1ccc2c(c1)OCO2)[C@@H](c1ccccc1)N1Cc2ccccc2C1=O	none
Brc1cccc(-c2nc(-c3ccccc3)c(-c3ccc(Oc4ccccc4)cc3)[nH]2)c1	none
O=C(CN1C(=O)CCSc2ccccc21)N1CCN(c2ccccc2)CC1	none
Fc1ccccc1-c1nc(NCc2ccccc2Cl)c2ccccc2n1	none
COc1ccc(Cl)cc1NC(=O)c1c(NCc2sccc2C)sc2c1CCCC2	CBX7 AlphaScr 0.39
O=C1CCCc2c1[nH]c1ccc(C3CCCCC3)cc21	none
COc1ccc(NC(=O)CSc2nccn2-c2ccc(Cl)cc2)c(OC)c1	CBX7 AlphaScr 0.49
COc1ccc(-c2nc(-c3ccccc3)c(-c3cccs3)[nH]2)cc1O	none
Nc1ccc(-c2ccc(-c3cnc4ccccc4n3)cc2)cc1	CBX7 AlphaScr 0.15
